Assay results reported in ChEMBL document CHEMBL1157539, “Thousands of chemical starting points for antimalarial lead identification” (Nature, 2010).

Tests used:
Type in all cases: functional
Plasmodium falciparum [1] = assay: GSK_TCMDC: Inhibition of Plasmodium falciparum 3D7 in whole red blood cells, using parasite LDH activity as an index of growth. Test compounds present at 2uM
Plasmodium falciparum [2] = assay: GSK_TCMDC: Inhibition of Plasmodium falciparum Dd2 in whole red blood cells, using parasite LDH activity as an index of growth. Test compounds present at 2uM
HepG2 = assay: GSK_TCMDC: Percent inhibition of human HepG2 cell line. Test compounds present at 10uM.

SMILES | Inhibition (Plasmodium falciparum [1]) [%] | Inhibition (Plasmodium falciparum [2]) [%] | Inhibition (HepG2) [%]
O=C(O)C(F)(F)F.O=C1COC2(CN1C1CCN(Cc3ccc(O)cc3Cl)C1)c1ccccc1-c1ccccc12 (centres undefined) | 82 | 70 | 10
OC(CNCc1ccccc1OCc1ccccc1)c1cccc(Cl)c1 (centres undefined) | 100 | 100 | 0
CCCCCC(C)(C)NC[C@@H](O)[C@H](Cc1ccccc1)NC(=O)c1cc(NCC)cc(N2CCCC2=O)c1.O=CO | 99 | 97 | 9
Cc1cc2ccccc2c(CON2C(=N)N=C(N)NC2(C)C)c1C.Cl | 93 | 31 | 65
COc1cc2nc(N3CCC(CNC(=O)c4ccc(-c5ccc(Cl)cc5)cc4)CC3)nc(N)c2cc1OC | 100 | 100 | 99
Cc1ccc(NC(=O)c2ccc(NCCCN3CC(C)CC(C)C3)c([N+](=O)[O-])c2)cc1F (centres undefined) | 100 | 85 | 18
Cc1ccc(-c2nnc3c4ccccc4c(C)nn23)cc1S(=O)(=O)N1CCN(CCO)CC1 | 85 | 62 | 16
CC(C)N1CCCN(C(=O)C2CCN(c3ccc(C(=O)N4CCCC4)cn3)CC2)CC1.Cl | 86 | 12 | 41
CC(CCNc1c2ccccc2nc2ccccc12)N1CCN(C)CC1.Cl (centres undefined) | 100 | 0 | 25
Cc1nc(-c2cccc(NCc3ccccc3)c2)[nH]c1C.Cl | 100 | 48 | 16
CNC(=O)c1cnc(Nc2ccc(N3CCOCC3)cc2)nc1Nc1cccc(OC)c1.O=C(O)C(F)(F)F | 96 | 41 | 2
O=C(NCCN1CCCC1)c1ccc(-c2cccc(-c3nc4cc(F)ccc4[nH]3)c2)cc1 | 100 | 2 | 29
CS(=O)(=O)c1ccc(CNCc2cccc(-c3cccc(-c4nc5ccccc5[nH]4)c3)c2)cc1.O=C(O)C(F)(F)F | 100 | 47 | 3
N#Cc1ccc(-c2cnc3ccc(NCCc4cccnc4)nn23)cc1 | 99 | 81 | 27
COc1cc2nc(N3CCC(CNC(=O)c4ccc(-c5ccc(-c6noc(C)n6)cc5C)cc4)CC3)nc(N)c2cc1OC | 100 | 99 | 99
O=C(NC1CCCCC1)N(Cc1cccc(-c2ccc(CNCCc3ccccc3)cc2)c1)C1CCN(Cc2ccccc2)CC1.O=C(O)C(F)(F)F | 93 | 93 | 61
CCN(CC)CCN(Cc1ccc(-c2ccc(C(F)(F)F)cc2)cc1)C(=O)Cn1c(SCc2ccc(F)c(F)c2F)nc(=O)c2c1CCC2.O=C(O)C(O)C(O)C(=O)O | 91 | 96 | 100
CC(C)Oc1ccc2c(c1)OC(c1ccccc1)(C(F)(F)F)NC2=O (centres undefined) | 100 | 98 | 0
COc1ccc(NS(=O)(=O)c2ccc(C(=O)Nc3ccc(OC(F)(F)F)cc3)cc2)cc1N1CCN(CC2CC2)CC1.O=C(O)C(F)(F)F | 89 | 0 | 18
CN1CCN(c2ccnc3ccc(NC(=O)Cc4ccc(Br)c5ccccc45)cc23)CC1 | 96 | 99 | 8
CCCCc1cc(NCc2ccncc2)nc(Nc2ccc(OC)cc2)n1 | 93 | 22 | 11
CC1(C)N=C(N)N=C(N)N1c1ccccc1.Cl | 98 | 1 | 16
O=C1OC2(CCN(C(=O)c3ccc(-n4cnnn4)cc3)CC2)CN1Cc1ccc(Cl)c(Cl)c1 | 97 | 70 | 11
COc1ccc2nccc([C@@H](O)CN3CCC(NC(=O)c4ccc(Cl)c([N+](=O)[O-])c4)CC3)c2c1 | 88 | 43 | 14
Cn1c(Nc2cc(C(C)(C)C)on2)nc2cc(Nc3ccnc(Nc4cccc(S(=O)(=O)N5CCOCC5)c4)n3)ccc21 | 100 | 96 | 32
Br.CCCCCCCCn1ccc(=N)cc1 | 91 | 84 | 49
Cc1cc(Nc2ccc3c(c2)CCC3)n2ncnc2n1 | 86 | 48 | 4
Cc1ccc(NC(=O)Nc2ccc(Cn3ncc(N4CCCNCC4)c(Cl)c3=O)cc2)cc1.O=C(O)C(F)(F)F | 84 | 13 | 35
